Screens (PubChem)
Hits are enriched below; roughly 3.4% of the tested compounds scored in any of these assays.
GPR151 activ – activates the human receptor GPR151 | Q8TDV0 | PathHunter beta-arrestin GPR151 cells, luminescence | activation, % at 11.2 µM | 650,000 compounds, 1% hits; in the data active = activation above about 4.9%;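 note: 0% = median of compound wells and 100% = cells with positive control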
Target sequence (Q8TDV0 whole entry, looked up): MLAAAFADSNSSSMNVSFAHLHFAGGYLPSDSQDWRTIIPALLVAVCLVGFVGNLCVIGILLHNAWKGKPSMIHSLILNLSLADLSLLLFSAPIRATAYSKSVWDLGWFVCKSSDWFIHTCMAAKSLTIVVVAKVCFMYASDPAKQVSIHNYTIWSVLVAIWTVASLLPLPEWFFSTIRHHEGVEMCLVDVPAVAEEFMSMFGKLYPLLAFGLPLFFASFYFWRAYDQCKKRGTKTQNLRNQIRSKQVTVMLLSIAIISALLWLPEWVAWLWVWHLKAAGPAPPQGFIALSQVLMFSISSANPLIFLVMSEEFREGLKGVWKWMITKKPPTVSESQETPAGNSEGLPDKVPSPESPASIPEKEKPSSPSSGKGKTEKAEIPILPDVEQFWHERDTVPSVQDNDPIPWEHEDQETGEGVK
FBW7 act – activators of human E3 ligase FBW7; Q969H0; AlphaScreen FBW7–phospho-cyclin E peptide binding, activator screen; normalized activity (activation), % at 26.1 µM; 650,000 compounds, 0.13% hits; in the data active = normalized activity above about 1.9%;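 note: purified mutant Fbw7 with reduced substrate affinity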
TEAD-YAP inh – TEAD-YAP interaction inhibition | HEK-TIYL cells, TEAD-Gal4/YAP UAS-luciferase luminescence | inhibition, % at 9.12 µM | 640,000 compounds, 1.4% hits; in the data active = inhibition above about 32%;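 note: 0% = median of test compound wells and 100% = reference inhibitor wells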
MITF inh – blocks human microphthalmia-associated transcription factor. inhibition, % at 2.6 µM. AID 1259374. AlphaScreen MITF homodimerization, bead proximity signal. 650,000 compounds, 0.91% hits; in the data active = inhibition above about 50%;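 note: 0% = vehicle wells with protein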
GPR151 confirm – confirmation of human GPR151 activators; 6,700 tested, under 10 active; shares compounds with GPR151 activ; activation, % at 11.2 µM; GPR151 PathHunter beta-arrestin cells, luminescence, 90 min; % of EA-reagent control over plate median;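 active = mean percent activation across replicates above the confirmation screen cutoff of 4.91%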
GPR119 counter – counter-screen for GPR151 activators: effect on human GPR119; GPR119 PathHunter beta-arrestin cells, luminescence, 90 min; 0 = compound-well median, 100 = enzyme-acceptor control; shares compounds with GPR151 activ; activation, % at 11.2 µM; AID 1508611; 6,700 compounds, 0.3% hits;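 active = mean percent activation in the counterscreen above 29.09%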;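 note: counterscreen on off-target GPR119 to flag nonselective hits from the GPR151 activator screen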
* marks the source's active call; other numbers are inactive results; . = not tested or not shown; ! = not active in a repeat.

SMILES	GPR151 activ	FBW7 act	TEAD-YAP inh	MITF inh	GPR151 confirm	GPR119 counter
CN(C(=O)COc1ccc(C(C)(C)C)cc1)C1(C)CCS(=O)(=O)C1 (centres undefined)	5.5*	0	8	-12	-1	-1
O=[N+]([O-])c1ccccc1S(=O)(=O)c1ccccc1[N+](=O)[O-]	5.5*	1	10	16	0	-1
CCOC(=O)C1=C(CC)NC2=C(C(=O)CCC2)C1c1ccccc1 (centres undefined)	3	0	2	6	.	.
CN(CC(=O)Nc1ccc(C(N)=O)cc1)CC(=O)Nc1ccccc1Cl	1	0	-5	-11	.	.
COc1cc(Br)cc(/C=N/NC(=O)CNc2ccccc2C)c1O	5.9*	-1	25	14	1	-1
S=C(NCc1ccco1)N1CCN(Cc2ccccc2)CC1	1	0	-5	1	.	.
CCCCNC(=O)c1cc(-c2cccc(OC)c2)on1	-2	0	-45	-6	.	.
CCOC(=O)CC(=O)N1CCc2nc(-c3cccnc3)nc(N3CCCCCC3)c2C1	7.1*	0	-9	9	-1	-11
O=C(CSC(=S)N1CCCCC1)c1ccc([N+](=O)[O-])cc1	6.1*	0	-32	20	0	-5
C/C(=N/NC(=O)c1cccc([N+](=O)[O-])c1)c1cccc(Br)c1	0	0	-2	0	.	.
O=C(COc1ccccc1Cl)OCC(=O)c1ccc(F)cc1	0	0	6	-9	.	.
Cc1cc(C)c(C(N)=O)c(SCC(=O)Nc2nccs2)n1	0	0	-3	2	.	.
CCc1cc2ccc(OC)cc2nc1SCC(=O)NNC(=O)c1ccc(OC)cc1	0	0	-8	7	.	.
O=S(=O)(NCC1(c2ccccc2)CCOCC1)c1ccc(Cl)s1	0	0	-1	0	.	.
FC(F)(F)c1cccc(CNc2ccnc(-c3ccccc3)n2)c1	5.0*!	0	37*!	11	1	-4
c1ccc(SCc2nnc3n2CCCCC3)cc1	5.0*	0	-6	-13	0	-2
CCN(C)c1nc2nonc2nc1NC1CCCC1	5.2*	0	5	-11	1	-2
O=C1C2C(c3ccc(F)cc3)OC3(C(=O)c4ccccc4C3=O)C2C(=O)N1Cc1ccccc1 (centres undefined)	5.6*	0	14	10	0	5
CCc1ccc2[nH]c3nc(N/N=C/c4cccc(O)c4)nnc3c2c1	6.7*	0	-8	16	-1	2
CCC1CCCCN1C(=O)Cn1nc(C)n2c(cc3sc(C)cc32)c1=O (centres undefined)	0	0	6	10	.	.
CCOc1cc(CN2CCN(Cc3cccc(OC)c3OC)CC2)ccc1OC	1	0	-7	11	.	.
CCOC(=O)c1sc2nc(N)c(C#N)c(-c3ccc(Cl)cc3)c2c1N	6.6*	0	2	-2	0	-12
COCCNC(=O)c1ccc(-n2c(SCC(=O)c3ccc(Br)cc3)nc3ccccc3c2=O)cc1	0	0	3	-5	.	.
CCOC(=O)COc1ccc(S(=O)(=O)Nc2ccc(C(=O)OCC)cc2)cc1	5.0*	0	0	-7	-1	3
CC(C)(C)OC(=O)N1CCC2(CC1)NC(=O)c1ccccc1N2	1	0	-7	-5	.	.
SMILES	GPR151 activ	FBW7 act	TEAD-YAP inh	MITF inh	GPR151 confirm	GPR119 counter
O=C(Nc1cccc(Oc2ccc(C(=O)O)c(C(=O)O)c2)c1)c1ccc([N+](=O)[O-])cc1	0	-1	6	14	.	.
O=C(NC(=S)Nc1ccc(-c2nc3ccccc3o2)cc1)c1cncc(Br)c1	6.1*	0	-15	4	0	15
COC(CNC1CCCc2c1[nH]c1ccc(C)cc21)OC (centres undefined)	0	0	14	2	.	.
COc1cc(C(=O)Nc2cc(=O)n(C)c(=O)n2C)cc(OC)c1OC	5.7*	0	-2	-5	0	0
COc1ccccc1N1CCN(C2CCCN(Cc3cccn3-c3cccnc3)C2)CC1 (centres undefined)	7.5*	0	4	4	0	4
COc1cccc(Nc2ncnc3c2cnn3-c2ccc(Cl)cc2)c1	-1	0	1	-6	.	.
COc1cc2nc(Nc3ccccn3)nc(Nc3cc(OC)c(OC)c(OC)c3)c2cc1OC	7.3*	0	14	8	1	3
c1ccc(NC2=NCCC2)cc1	7.1*	0	8	-1	0	-6
CCOC(=O)C1=C(c2ccccc2)N=c2s/c(=C\c3cc(Cl)ccc3OC)c(=O)n2C1c1c(OC)ccc2ccccc12 (centres undefined)	-1	0	4	0	.	.
CC1(CCc2ccccc2)NC(=O)NC1=O (centres undefined)	8.6*	0	4	19	1	12
CN(Cc1ccccc1)C(=O)Cn1ncc2ccsc2c1=O	5.6*	0	-30	-7	-1	-22
CC(=O)c1c(C)[nH]c(C(=O)Nc2nc3c(C)cc(C)cc3s2)c1C	5.9*	0	-7	1	0	9
CCOc1cc(C(=S)N2CCN(CCO)CC2)ccc1O	0	0	5	-2	.	.
COC(=O)c1ccc(C(=O)Nc2nnc(-c3ccc4c(c3)CCCC4)o2)cc1	6.0*	0	-8	-8	0	0
COc1ccc(CCNC(=O)c2csc(Nc3nc4ccccc4n3C)n2)cc1	1	0	2	10	.	.
CCCC(=O)Nc1sc(C)c(CC)c1C(=O)OCC	13*	0	8	-4	0	-8
Cc1ccc(C(=O)Nc2c3c(nn2-c2cccc(C)c2C)CS(=O)C3)cc1 (centres undefined)	1	0	2	-5	.	.
CN(C)c1cccc2c(S(=O)(=O)Nc3nccnc3-c3ccc(C=O)cc3)cccc12	5.9*	0	2	2	2	-7
Cc1ccc(NC(=O)C(CC(=O)O)NCc2ccco2)cc1 (centres undefined)	7.6*	0	-6	-5	0	3
CC(C)(C)C(=O)N1CCCC(c2nc3c(nnn3Cc3ccccc3)c(=O)[nH]2)C1 (centres undefined)	2	0	-9	6	.	.
Cc1cccc(C)c1NC(=O)C(=O)NCCc1ccccc1	0	0	-1	-7	.	.
O=C(CNS(=O)(=O)c1cccs1)NC1CCCCCC1	0	0	-12	3	.	.
Cc1ccc(S(=O)(=O)N(C)c2ccc(C(=O)N3CCCCC3)cc2)cc1	1	0	13	4	.	.
O=C(COc1ncnc2ccc(Br)cc12)Nc1ccc(F)c([N+](=O)[O-])c1	5.2*	0	-2	6	-1	-10
CCOc1ccccc1-n1nnnc1SCC(=O)NC(C)(C)C	6.9*	0	3	-1	1	2
